Records with an inconclusive call do not appear. Active and inactive are the calls of the source. The call rests on the fitted dose curve; in most records, active means well fitted cell-killing curve with a large enough effect in the repeat runs; inconclusive means weak or mixed curves; inactive means flat fitted curve, though single readings scatter.
Experiment: qHTS assay to identify small molecule antagonists of the estrogen related receptor (ERR) signaling pathway from Tox21 library - cell viability counter screen (AID 1224834); further: nearly all actives have a fitted effect of over 30% in size
Conditions: ERR reporter cells viability, CellTiter-Fluor, 17.5 h; series mostly up to 92.4 µM; viability change, negative = cytotoxic: at the top concentration
Excerpt: National Center for Advancing Translational Sciences [NCATS]
NIH Chemical Genomics Center [NCGC]
U.S. Environmental Protection Agency [EPA]
National Institutes of Environmental Health Sciences [NIEHS]
National Toxicology Program [NTP]
U.S. Food and Drug Administration [FDA]
Estrogen related receptors (ERRs), the first orphan nuclear receptors discovered, play an important role in the control of cellular energy metabolism. ERRs are required for high-energy production in response to the environmental challenges. ERR-alpha was also identified as an adverse marker for breast cancer progression; ERR-alpha-positive tumors have a poor prognosis. To screen and to identify environmental compounds that perturb the ERR signaling pathways could provide valuable information for potential therapeutic or preventive measures in the treatment of metabolic disease. To differentiate true ERR antagonists or agonist from cytotoxic substances, the assay is multiplexed with cell viability assay.
Tox21 Assay Protocol Summary:
The ERR cells were dispensed at 2,000 cells/5 ul/well in 1536-well white plates using a Multidrop dispenser. After the assay plates were incubated at a 37 C/5% CO2 incubator for 6 hours, 23 nL of compounds dissolved in DMSO, positive and negative controls or DMSO only was transferred to the assay plate by a pin tool. The plates were incubated at 37 C for 17.5 hours. 1 ul/well of CellTiter-Fluor reagent was added into the assay plates using a Flying Reagent Dispenser. After 30-minute incubation at 37 C/5% CO2, the fluorescence intensity in the plates was measured using a ViewLux plate reader.
On the % scale 0 is the no-effect control and ±100 the full control effect.

Compound | viability change, negative = cytotoxic | Potency
C[C@@H]1CCN(C(=O)[C@H](CCCN=C(N)N)NS(=O)(=O)c2cccc3c2NC[C@H](C)C3)[C@@H](C(=O)O)C1 | -0.21% [at 42.5 µM] (inactive) | 
NC(=O)COCCN1CCN(C(c2ccccc2)c2ccc(Cl)cc2)CC1 (stereo not given) | 8.39% [at 42.5 µM] (inactive) | 
C[C@H](NC(CCc1ccccc1)C(=O)O)C(=O)N1CCC[C@H]1C(=O)O (stereo not given in full) | -1.54% [at 42.5 µM] (inactive) | 
O=C[C@H](O)[C@@H](O)[C@H](O)[C@H](O)CO | 0.749% (inactive) | 
O=C(O)CNC(=O)c1ccc([N+](=O)[O-])cc1 | -3.16% (inactive) | 
O=C(O)COc1nn(Cc2ccccc2)c2ccccc12 | 2.8% [at 42.5 µM] (inactive) | 
CC(C)NCCCC1(C(N)=O)c2ccccc2-c2ccccc21 | -2.36% [at 42.5 µM] (inactive) | 
CCN(CC)CCOCCOC(=O)C1(c2ccccc2)CCCC1 | -8.81% [at 42.5 µM] (inactive) | 
CN1CCN(c2cc3c(cc2F)c(=O)c(C(=O)O)cn3-c2ccc(F)cc2)CC1 | -2.31% [at 42.5 µM] (inactive) | 
CO/N=C(/C(=O)N[C@@H]1C(=O)N2C(C(=O)OCOC(=O)C(C)(C)C)=C(C)CS[C@H]12)c1csc(N)n1 | -2.14% [at 42.5 µM] (inactive) | 
CCSC(=O)N(CC(C)C)CC(C)C | 5.47% (inactive) | 
Cc1ccc(Cl)cc1Cl | 1.67% (inactive) | 
COC(=O)c1cc(C(=O)OC)cc(S(=O)(=O)O)c1 | 3.06% (inactive) | 
O=Cc1cccc([N+](=O)[O-])c1 | 1.78% (inactive) | 
CCOc1ccc(C(=O)OCCN(CC)CC)cc1 | 3.51% [at 42.5 µM] (inactive) | 
O=S(O)CO | 2.98% (inactive) | 
CCn1ccnc1CC1COc2ccccc2O1 (stereo not given) | 0.401% [at 42.5 µM] (inactive) | 
CN1CCCC1 | 0.595% (inactive) | 
C[C@H]1C[C@@H](O)CC(C)(C)C1 | 1.25% (inactive) | 
Cc1[nH]c(=O)c(C#N)cc1-c1ccc2nccn2c1 | 5.22% [at 42.5 µM] (inactive) | 

Compound | viability change, negative = cytotoxic | Potency
C=COCC1CCC(CO)CC1 (stereo not given) | 0.781% (inactive) | 
COc1cc(C(=O)N2CCCCCCC2)cc(OC)c1OC | 8.16% [at 42.5 µM] (inactive) | 
CN(C)CCCSc1ccccc1NC(=O)/C=C/c1ccccc1 | 0.882% [at 42.5 µM] (inactive) | 
CC[N+](C)(C)c1cccc(O)c1 | 1.23% [at 42.5 µM] (inactive) | 
Cc1cnc(NS(=O)(=O)c2ccc(N)cc2)nc1 | -0.472% [at 42.5 µM] (inactive) | 
C=CCOCC(CC)(CO)COCC=C | 7.23% (inactive) | 
COc1ccc2c(c1)c(CC(=O)OCC(=O)O)c(C)n2C(=O)c1ccc(Cl)cc1 | -1.22% [at 42.5 µM] (inactive) | 
C1CN(CCOCCN2CCOCC2)CCO1 | -2.49% (inactive) | 
NS(=O)(=O)c1cc(C(=O)O)cc(N2CCCC2)c1Oc1ccccc1 | 8.97% [at 42.5 µM] (inactive) | 
CC(C[N+](C)(C)C)OC(N)=O (stereo not given) | 8.86% [at 42.5 µM] (inactive) | 
CCOC(=O)CCC(C)=O | 3.57% (inactive) | 
O=C(O)CCCc1ccccc1 | 5.24% [at 42.5 µM] (inactive) | 
O=C1CCCN1C1CCCCC1 | 5.09% (inactive) | 
CC(=O)CC(C)C | 0.14% (inactive) | 
CCN1CCC[C@H]1CNC(=O)c1c(O)c(Cl)cc(Cl)c1OC | 7.69% [at 42.5 µM] (inactive) | 
CC(=O)CC(C)(C)C1CCCCC1 | 0.132% (inactive) | 
CCCCOCCOCCOCc1cc2c(cc1CCC)OCO2 |  | inactive
Cc1sccc1Br | 2.09% [at 42.5 µM] (inactive) | 
N[C@H]1CN(c2c(F)cc3c(=O)c(C(=O)O)cn(C4C[C@H]4F)c3c2Cl)CC12CC2 (stereo not given in full) | 1.79% [at 42.5 µM] (inactive) | 
OCCCC1CCCCC1 | 3.04% (inactive) | 

Source: PubChem BioAssay (Tox21)
